Only a selection was taken, and hits are over-represented in it overall.
HTT cytoprotect: protects HTT-Q103 PC12 cells, measured by ATP; Potency, µM (doses to about 56.4 µM), inactives show cytoprotection (ATP increase), hits mostly activators; AID 1471; PC12 HTT-Q103 induced, cytoprotection, ATP luminescence, 40 h; 230,000 compounds, 0.14% hits; further: potency means the concentration at half of the fitted maximal effect; % of control where 0% means no effect; nearly all actives have a fitted effect of over 45% in size
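Huntington model: PC12 line, ecdysone-inducible HTTQ103 exon1–GFP, tebufenozide 100 nM. Test articles in a dose series. Endpoint luminescence from cellular ATP.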
HTT aggregate: mutant huntingtin aggregation inhibition. PC12 HttQ103-GFP aggregates, Acumen cytometry, 40 h. Potency, µM (highest dose often 46.1 µM), for the others: at the highest dose activity change, negative = inhibition, actives largely listed as inhibitors. 220,000 compounds, 1.1% hits; further: potency means the concentration at half of the fitted maximal effect; on the % scale 0 is the no-effect control and ±100 the full control effect; nearly all actives have a fitted effect of over 60% in size
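PC12/HTTQ103-GFP, ecdysone-inducible; teb 100 nM; cpd qHTS titration; GFP aggregates read on laser cytometer, Ex 488/Em 500-530 nm.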
PNC inhibitor: perinucleolar compartment assembly inhibition | AID 2417 | activity change (PNC), negative = inhibition, % at 10 µM | PC3M PTB-GFP, PNC prevalence imaging, 16 h; stronger effect = lower value | 140,000 compounds, 3.1% hits;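 active means readout at or below -70, meaning at least 70% loss of cells showing the perinucleolar compartment, a nuclear body marking cancer cells; inconclusive means readout between -30 and a set limit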;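 further: plate controls were DMSO wells for no effect and camptothecin positive control wells for full effect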
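PC3M cells stably expressing PTB-GFP, 750–1000 cells/well, treated 16 h at 37 °C with compound (23 nl of library stock), in duplicate. After paraformaldehyde fixation and Hoechst stain, imaged at 20x; PNC prevalence scored by image analysis.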
* = called active by the depositor; ? = inconclusive; . = no result shown; [ ] = remark or other dose. Unless noted, the call rests on the fitted dose curve; in most records, active means well fitted curve in the direction sought with a large enough effect; inconclusive means small, poorly fitted or top-dose-only effect, or another doubt; inactive means no such curve, though single readings can be large; an effect the other way counts as inactive or inconclusive.

SMILES	HTT cytoprotect	HTT aggregate	PNC inhibitor
COC(CNC(=O)c1ccc(N2CCc3ccccc32)c([N+](=O)[O-])c1)OC	15.5%[10 µM]	11.2µM*	13.2
CCOc1cc(CNc2ccc(N3CCCC3)cc2)cc(Cl)c1OC	.	-2.3%	-113.4*
COc1cccc(-c2nc(N3CCCC3)c3ccccc3n2)c1O	-25.5%[10 µM]	-12.9%[9.22 µM]	.
COc1ccccc1COCC(O)CN(Cc1ccco1)Cc1ccccc1O (centres undefined)	-11.5%[10 µM]	?	-116.4*
CCn1nc(C(=O)Nc2cccc(C(F)(F)F)c2)c(Cl)c1Cl	-13.6%	26.1%	-20.3
COc1ccc(CC(=O)NC(CC(=O)O)c2ccc(OC)cc2)cc1 (centres undefined)	-4.9%	?	32.1
CCNC(=O)CN1C(=O)NC(CCc2ccccc2)C1=O (centres undefined)	-15.2%	-1.2%	?
COc1ccc(-c2c(C)n([O-])c(C)c(-c3ccccc3)[n+]2=O)cc1OC	10.0%	8.5%	-3.5
Cc1ccc(S(=O)(=O)NC(CC(=O)N2CCc3ccccc32)c2ccco2)cc1 (centres undefined)	-5.8%	-11.9%	15.6
CCCC(=O)NC(=S)Nc1ccccc1C(F)(F)F	8.0%	19.0%	5.8
CCCCOc1ccc(S(=O)(=O)Nc2cccnc2)cc1	-19.0%	11.2µM*	-6.3
CC(C)c1ccc(-n2c(-c3ccccc3)c[n+]3c2CCc2ccccc2-3)cc1	-53.7%[10 µM]	1.58µM*	.
Fc1ccc(C(c2nnnn2C2CCCC2)N2CCN(Cc3ccccc3)CC2)cc1 (centres undefined)	-8.8%	12.0%	2.6
CCOC(=O)c1ccc(COc2nc3ccccc3nc2-c2ccccc2NC(C)=O)o1	3.0%[10 µM]	-1.3%	-115.5*
O=S(=O)(c1ccc2c(c1)OCCO2)N1CCC(c2nc3ccccc3[nH]2)CC1	-22.6%[10 µM]	-8.8%	3.7
CCC(=O)Nc1nc2c(OC)ccc(C)c2s1	-11.3%[10 µM]	-10.5%	46.8
CC(=O)c1c[nH]c2ccc(C)cc2c1=O	-6.1%	-14.3%	-86.7*
Cc1cc(C)c(C(N)=O)c(SCC(=O)c2ccc(Cl)cc2)n1	-11.7%	-24.5%	32.8
COc1ccc(NC(=O)c2cn(-c3ccccc3)nc2-c2ccncc2)cc1	-55.2%	15.1%	.
Brc1ccc2c(c1)OCCOCCOc1cc(Br)ccc1OCCOCCOCCO2	-16.7%[10 µM]	25.1µM*	16.6
COC(=O)c1c(NC(=O)c2cccnc2)sc(C)c1C	-10.4%[10 µM]	-3.1%	19.5
O=C(NCC1CCCO1)c1cc(C(=O)c2ccc(Cl)cc2Cl)c[nH]1 (centres undefined)	-2.2%[10 µM]	-22.9%	.
COc1ccccc1NC(=O)COn1nnc2ccc(S(=O)(=O)N3CCOCC3)cc21	-21.5%	-10.6%	.
COc1ccccc1/C=C/C(=O)Oc1cccc2cccnc12	6.7%	-2.9%	.
C/C(=N\NC(=O)c1ccc(Br)cc1)c1ccccc1	-24.4%	-14.8%	75.5
SMILES	HTT cytoprotect	HTT aggregate	PNC inhibitor
N#C/C(=C\c1ccc([N+](=O)[O-])cc1)C(=O)Nc1ccccc1O	4.4%[10 µM]	6.3%	-20.8
O=C1N/C(=C\c2ccc(N3CCOCC3)c(F)c2)C(=O)N1Cc1ccccc1	-46.9%	-1.0%	-28.0
CC(C)C(=O)Nc1ccc2c(c1)nc(CCN1CCN(c3ccccc3)CC1)n2C	-16.6%[10 µM]	-21.4%[9.22 µM]	.
O=Cc1cn(CC(=O)N2CCCc3ccccc32)c2ccccc12	19.8%[10 µM]	5.1%	-100.0*
Cc1csc2c(C#N)c(=O)c3c(n12)CCC3	8.8%[10 µM]	-18.8%	2.3
O=C(NCCCN1CCOCC1)C1CCC(=O)N1CCc1ccccc1 (centres undefined)	0.7%	1.5%	-3.8
Cc1cccc(N2CC3=C(C2=O)C(c2ccccc2)NC(=O)N3C)c1 (centres undefined)	-7.5%[0.074 µM]	-3.8%	-81.1*
CCOC(=O)C(C)Sc1nnc2n1C(C)(C)Cc1ccccc1-2 (centres undefined)	25.4%[10 µM]	-19.1%	-100.0*
O=S(=O)(c1ccc2ccccc2c1)N1CCC(c2nc(-c3ccncc3)no2)CC1	16.1%[10 µM]	-31.2%	-100.0*
CC(C)Cc1ccc(-c2cc(=O)[nH][nH]2)cc1	-7.6%	-1.5%[9.22 µM]	.
CCCCCCn1c(CN2CCN(C(=O)c3ccco3)CC2)nc2c1c(=O)n(C)c(=O)n2C	5.0%	-6.5%	-121.7*
Cc1cc([N+](=O)[O-])nn1CCCC(=O)N1CCN(c2ccc(F)cc2)CC1	8.4%[10 µM]	10.7%	-119.3*

Bioassay records as filed in PubChem BioAssay.
